Data from PubChem BioAssay (Tox21).
Inconclusive results are not listed. A number with no mark means an inactive call. Unless noted, the call rests on the fitted dose curve; in most records, active means well fitted cell-killing curve with a large enough effect in the repeat runs; inconclusive means weak or mixed curves, or effect the other way; inactive means no such curve, though single readings can be large or run the other way.

molecular target: Peroxisome proliferator-activated receptor gamma (Homo sapiens) (UniProt P37231); assay: qHTS assay to identify small molecule antagonists of the peroxisome proliferator-activated receptor gamma (PPARg) signaling pathway (AID 743191; calls by dose curve; further: nearly all actives have a fitted effect of over 30% in size); conditions: HEK293H PPARg-UAS-bla, beta-lactamase ratio, antagonist, 17 h; series mostly up to 62.6 µM; ratio activity, negative = inhibition: at the top concentration
In short: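 Beta-lactamase reporter under UAS control in HEK293H PPARg-bla cells; compound treatment 17 h at 37C. Read-out: fluorescence intensity after 1 h room-temperature incubation with LiveBLAzer B/G FRET substrate.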
On the % scale 0 is the no-effect control and ±100 the full control effect.

Peroxisome proliferator-activated receptor gamma (Homo sapiens), sequence (P37231 whole entry, looked up): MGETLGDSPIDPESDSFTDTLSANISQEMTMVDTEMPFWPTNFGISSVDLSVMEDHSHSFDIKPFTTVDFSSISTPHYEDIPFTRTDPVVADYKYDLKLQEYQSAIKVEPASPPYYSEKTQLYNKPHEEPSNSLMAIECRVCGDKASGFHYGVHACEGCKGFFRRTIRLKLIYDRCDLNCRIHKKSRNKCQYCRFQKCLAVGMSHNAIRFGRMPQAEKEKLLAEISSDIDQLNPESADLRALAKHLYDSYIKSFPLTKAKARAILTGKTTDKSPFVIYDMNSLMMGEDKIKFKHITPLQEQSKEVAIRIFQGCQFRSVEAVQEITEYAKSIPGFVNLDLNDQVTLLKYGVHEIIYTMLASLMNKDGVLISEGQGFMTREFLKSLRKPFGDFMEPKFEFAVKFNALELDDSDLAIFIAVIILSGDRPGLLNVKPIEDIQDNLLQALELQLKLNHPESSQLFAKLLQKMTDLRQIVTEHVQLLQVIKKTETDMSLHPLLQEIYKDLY

Row | SMILES | ratio activity, negative = inhibition
1 | CC(=O)c1ccc2ccc3ccccc3c2c1 | -9.27%
2 | Cc1ccc(S(=O)(=O)NC(=O)NN2CC3CCCC3C2)cc1 (stereo not drawn) | -1.7%
3 | CC(C)(C)NCC(O)COc1cccc2c1CCC(=O)N2 (stereo not drawn) | -0.988%
4 | Cc1ccc(Br)cc1 | 0.469%
5 | CSC(=O)c1cccc2nnsc12 | -3.12%
6 | CC/C=C\CCOC(=O)c1ccccc1 | -4.99%
7 | CC[C@@]1(c2ccccc2)NC(=O)N(C)C1=O | 8.82%
8 | Cc1cc(O)c(Cl)cc1C | 16.3%
9 | COc1ccc2cc(CCC(C)=O)ccc2c1 | -10.9%
10 | CC(=O)OC/C=C(/C)CCC=C(C)C | 7.1%
11 | Cc1ccc2ccccc2n1 | 9.43%

system: not listed separately; assay: qHTS assay to identify small molecule antagonists of the peroxisome proliferator-activated receptor gamma (PPARg) signaling pathway - cell viability counter screen (AID 743194); conditions: PPARg-bla HEK293H viability, CellTiter-Glo luminescence, 17 h, co-treated with 50 nM rosiglitazone; series mostly up to 62.6 µM; activity change, negative = cytotoxicity: at the top concentration; further: nearly all actives have a fitted effect of over 55% in size
In short: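 Viability was measured as CellTiter-Glo luminescence in GeneBLAzer PPARg UAS-bla HEK293H cells. These cells had been exposed 17 h at 37 C to compounds together with rosiglitazone at 50 nM final, with the beta-lactamase readout taken in the same wells.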

Row | SMILES | activity change, negative = cytotoxicity
12 | CCOc1ccccc1OCCN[C@H](C)Cc1ccc(OC)c(S(N)(=O)=O)c1 | -3.12%
13 | CC(CN1CC(=O)NC(=O)C1)N1CC(=O)NC(=O)C1 (stereo not drawn) | -0.317%
14 | C=COCCCCO | 19.7%
15 | O=C(O)/C=C(\CC(=O)O)C(=O)O | -0.884%
16 | CCC(C)SSC(C)CC (stereo not drawn) | 15.8%
17 | Cc1ccc(S(=O)(=O)NC(=O)NN2CC3CCCC3C2)cc1 (stereo not drawn) | 19.5%
18 | O=C1CC2(CCCC2)CC(=O)N1CCNCC1COc2ccccc2O1 (stereo not drawn) | 11.5%
19 | CNCCc1ccccn1 | -1.05%
20 | CC[N+](C)(CC)CC | 6.26%
21 | CC(C)(C)NCC(O)COc1cccc2c1CCC(=O)N2 (stereo not drawn) | -1.1%
22 | c1coc(Cn2cccc2)c1 | -8.73%
23 | CCCCCCCCS(=O)(=O)O | -2.16% [at 81.1 µM]
24 | C/C(=N\O)c1ccc(OCC(=O)N2CCCCC2)cc1 | 1.08%
25 | Clc1cc(Cl)c(Cl)c(Cl)c1Cl | -9.79%
26 | Cc1cc(C)c(C)c(C)c1 | 12.2%
27 | CC1(C)C(=O)C(C)(C)C1=O | -1.11%
28 | Cc1ccc(Br)cc1 | -17.9%
29 | C=CCCCCCCCCOC(C)=O | 2.4%
30 | CSC(=O)c1cccc2nnsc12 | 0.32%

Row | SMILES | activity change, negative = cytotoxicity
31 | CN(C)c1ccncc1 | 6.51%
32 | C=CCN(CC=C)CC=C | -3.1%
33 | CC(C)(O)CCCC1=CCC(C=O)CC1 (stereo not drawn) | -6.48% [at 81.1 µM]
34 | CC(=O)OC1CCC(C(C)(C)C)CC1 (stereo not drawn) | -2.15%
35 | CC/C=C\CCOC(=O)c1ccccc1 | -0.728%
36 | O=C(O)P(=O)(O)O | -5.97%
37 | COc1cnc(NS(=O)(=O)c2ccc(N)cc2)nc1 | 2.07%
38 | CCCCCCCCCCCCCCCCN(C)C | 2.19% [at 5.95 µM]
39 | CC[C@@]1(c2ccccc2)NC(=O)N(C)C1=O | -3.71%
40 | Cc1cc(O)c(Cl)cc1C | 9.21%
41 | C[C@@H]1CC[C@@]2(OC1)O[C@H]1C[C@H]3[C@@H]4CC[C@H]5C[C@@H](O)CC[C@]5(C)[C@H]4CC(=O)[C@]3(C)[C@H]1[C@@H]2C | 10.8% [at 5.95 µM]
42 | NS(=O)(=O)c1cc2c(cc1C(F)(F)F)NCNS2(=O)=O | -17.2%
43 | CCN(CC)CC | 18.1% [at 81.1 µM]
44 | COc1ccc2cc(CCC(C)=O)ccc2c1 | -1.24%
45 | CC(=O)OC/C=C(/C)CCC=C(C)C | -1.92%
46 | CCCCN1C(=O)c2ccccc2C1=O | -0.132% [at 81.1 µM]
47 | CCC(C)(C)C | 15.3% [at 81.1 µM]
48 | Cc1ccc2ccccc2n1 | 13%
